We go through five compounds from PubChem BioAssay (NCATS).

Test [1] is described as follows: qHTS for differential inhibitors of proliferation of Plasmodium falciparum line Dd2 (AID 1882). Note: nearly all actives have a fitted effect of over 65% in size. Note: potency is the fitted concentration of half-maximal effect. Particulars: Potency: Plasmodium falciparum Dd2 proliferation inhibition. In a few lines: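 Dd2-infected erythrocytes (0.3% parasitemia, 2.5% hematocrit final) incubated with compound 72 h at 37 C, 5% CO2; lysed with saponin/Triton buffer containing SYBR Green I, incubated overnight in the dark, then read by fluorescence (485/535 nm). Normalized to 0.29 uM artemisinin and DMSO.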
Background: Quantitative high-throughput screening tests each substance at several concentrations.

A short description of test [2]: qHTS for differential inhibitors of proliferation of Plasmodium falciparum line HB3 (AID 1886).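 Note: parasites grown with compound for 72 h before SYBR Green readout.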 Note: potency is the fitted concentration of half-maximal effect. Particulars: Potency: Plasmodium falciparum HB3 proliferation inhibition.
Test [3] concerns the target Ferritin light chain (Equus caballus) (UniProt P02791). Description: qHTS Validation Assay for Identification of Novel General Anesthetics (AID 2323). In outline:
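Competitive displacement of the profluorescent anesthetic 1-AMA (50% saturated, PBS) from 10 uM apoferritin, 10 min, room temperature. Activity is normalized 380/535 nm fluorescence; concentration-response fitted with a four-parameter Hill equation.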

Test [4] addresses ATP-dependent DNA helicase Q1 (Homo sapiens) (UniProt P46063). Description: qHTS Validation Assay for Inhibitors of RecQ-Like Dna Helicase 1 (RECQ1) (AID 2353). In outline: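 50 nM RECQ1T1 preincubated 15 min with compound in Tris pH 8.0 buffer with MgCl2, DTT, Tween-20 and 2.5 ug/ml poly(dI-dC); started with 200 nM TAMRA/BHQ-2 forked duplex and 2 mM ATP. Unwinding read as fluorescence (525/598 nm), two reads 2 h apart.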

Test [5] can be described thus: Cytometric Cell-Based qHTS for Inhibitors of the mTORC1 Signaling Pathway in MEF (Tsc2-/-, p53-/-) Cells (AID 2660).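 Note: percent of cells above a phospho-rpS6 to PI ratio cutoff in each well.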 In a few lines:
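Immunofluorescence qHTS of rpS6 Ser235/236 phosphorylation: MEFs (Tsc2-/-, p53-/-) treated 24 h, 37 C, in DMEM + 10% FBS. Alexa-488 signal normalized to PI count, referenced to rapamycin (7.5 nM) and DMSO; PI cell number recorded for viability.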

The nature of test [6]: High Content Imaging Cell-Based qHTS for Inhibitors of the mTORC1 Signaling Pathway in MEF (Tsc2-/-, p53-/-) Cells (AID 2666). Particulars: at 38.3 µM (top of the series). In outline: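 Phospho-rpS6 (Ser235/236) immunofluorescence, normalized and scored as % positive cells using rapamycin and DMSO controls, was read in empty-vector Tsc2-/-, p53-/- MEFs after 24 h compound exposure at 37 C; propidium iodide counted cells.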

Test [7] is described as follows: Validation screen for small molecules that induce DNA re-replication in MCF 10A normal breast cells (AID 463097). Note: nearly all actives have a fitted effect of over 60% in size. In a few lines: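 Read-out is Hoechst total nuclear intensity by fluorescence scanning imager, flagging increased high-DNA-content nuclei. Compounds were incubated with MCF 10A cells for 48 hr (37 C, 5% CO2) before 40 min staining.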
The nature of test [8]: qHTS for differential inhibitors of proliferation of Plasmodium falciparum line W2 (AID 1883).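 Note: parasites grown with compound for 72 h before lysis and staining.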 Note: potency is the fitted concentration of half-maximal effect. Particulars: Potency: Plasmodium falciparum W2 proliferation inhibition.
The target in test [9] is RecQ-like DNA helicase BLM (Homo sapiens) (UniProt P54132). In words: qHTS Validation Assay for Inhibitors of Bloom's syndrome helicase (BLM) (AID 2364). In outline: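 50 nM BLM preincubated 15 min at room temperature with compound in pH 8.0 Tris buffer containing 2.5 ug/ml poly(dI-dC); started with 200 nM TAMRA/BHQ-2 forked duplex and 2 mM ATP (final). Unwinding read as TAMRA fluorescence increase, two reads 2 h apart.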
Sequence of RecQ-like DNA helicase BLM (Homo sapiens) (P54132 whole entry, looked up): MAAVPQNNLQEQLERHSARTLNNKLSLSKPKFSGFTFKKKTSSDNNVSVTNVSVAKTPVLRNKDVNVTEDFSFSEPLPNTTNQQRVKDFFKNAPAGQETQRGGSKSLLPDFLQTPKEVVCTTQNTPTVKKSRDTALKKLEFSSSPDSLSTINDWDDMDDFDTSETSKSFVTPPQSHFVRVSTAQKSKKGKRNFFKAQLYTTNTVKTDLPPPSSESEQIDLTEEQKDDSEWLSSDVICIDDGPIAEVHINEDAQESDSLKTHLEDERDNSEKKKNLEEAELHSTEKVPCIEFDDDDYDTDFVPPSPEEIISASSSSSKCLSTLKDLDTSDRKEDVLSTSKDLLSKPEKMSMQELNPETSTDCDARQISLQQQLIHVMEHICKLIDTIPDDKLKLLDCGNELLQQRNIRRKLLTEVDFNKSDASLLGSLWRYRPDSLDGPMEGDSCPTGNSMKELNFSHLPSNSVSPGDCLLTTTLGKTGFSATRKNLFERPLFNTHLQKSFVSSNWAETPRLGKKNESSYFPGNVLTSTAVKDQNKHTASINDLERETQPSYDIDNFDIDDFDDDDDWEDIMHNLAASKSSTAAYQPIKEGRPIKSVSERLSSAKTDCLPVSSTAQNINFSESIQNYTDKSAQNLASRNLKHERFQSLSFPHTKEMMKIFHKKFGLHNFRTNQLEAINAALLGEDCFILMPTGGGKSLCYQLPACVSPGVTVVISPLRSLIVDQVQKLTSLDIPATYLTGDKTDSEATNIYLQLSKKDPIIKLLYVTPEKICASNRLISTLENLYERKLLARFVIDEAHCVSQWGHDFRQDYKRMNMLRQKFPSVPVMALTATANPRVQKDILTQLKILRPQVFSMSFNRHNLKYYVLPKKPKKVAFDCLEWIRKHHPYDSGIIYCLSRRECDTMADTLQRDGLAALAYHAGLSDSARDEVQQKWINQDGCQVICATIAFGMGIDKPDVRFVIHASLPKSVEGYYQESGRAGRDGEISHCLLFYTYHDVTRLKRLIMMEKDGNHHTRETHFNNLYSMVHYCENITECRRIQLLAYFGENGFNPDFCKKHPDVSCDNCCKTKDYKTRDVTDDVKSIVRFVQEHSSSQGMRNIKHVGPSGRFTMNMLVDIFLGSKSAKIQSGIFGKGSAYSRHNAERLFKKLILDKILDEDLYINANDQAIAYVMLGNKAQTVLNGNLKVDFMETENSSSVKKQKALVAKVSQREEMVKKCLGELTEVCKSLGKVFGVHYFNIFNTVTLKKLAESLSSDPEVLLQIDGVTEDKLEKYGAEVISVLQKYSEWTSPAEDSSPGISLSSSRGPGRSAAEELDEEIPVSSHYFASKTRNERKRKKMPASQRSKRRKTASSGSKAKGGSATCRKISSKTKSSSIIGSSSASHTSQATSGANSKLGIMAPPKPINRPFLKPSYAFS

A short description of test [10]: qHTS Assay for Modulators of Human Peripheral Myelin Protein 22 (PMP22) Expression/Activity (AID 1967; active = well fitted curve in the direction sought with a large enough effect in the signal ratio; the % refers to the signal ratio). In outline: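 Readout is the corrected green/red luminescence ratio after 24 h compound exposure, normalised to untreated cells (0%). Engineered MSC80 mouse Schwann cells express green luciferase from the mouse Pmp22 promoter and red luciferase from EF-alpha as internal control.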

SMILES strings stand for the structures. Results filed as inconclusive are left out. Active and inactive are the calls of the source. Unless noted, calls come from the whole dose curve; as a rule, active = well fitted curve in the direction sought with a large enough effect; inconclusive = small, poorly fitted or top-dose-only effect, or another doubt; inactive = no such curve, though single readings can be large; an effect the other way counts as inactive or inconclusive.

Sequence of Ferritin light chain (Equus caballus) (P02791 2-175 limits assumed): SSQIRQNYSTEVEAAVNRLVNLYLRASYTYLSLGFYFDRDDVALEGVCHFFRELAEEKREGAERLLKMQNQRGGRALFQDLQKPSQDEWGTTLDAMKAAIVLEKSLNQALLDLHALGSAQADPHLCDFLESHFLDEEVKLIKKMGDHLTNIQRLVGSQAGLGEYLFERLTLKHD
Sequence of ATP-dependent DNA helicase Q1 (Homo sapiens) (P46063 whole entry, looked up): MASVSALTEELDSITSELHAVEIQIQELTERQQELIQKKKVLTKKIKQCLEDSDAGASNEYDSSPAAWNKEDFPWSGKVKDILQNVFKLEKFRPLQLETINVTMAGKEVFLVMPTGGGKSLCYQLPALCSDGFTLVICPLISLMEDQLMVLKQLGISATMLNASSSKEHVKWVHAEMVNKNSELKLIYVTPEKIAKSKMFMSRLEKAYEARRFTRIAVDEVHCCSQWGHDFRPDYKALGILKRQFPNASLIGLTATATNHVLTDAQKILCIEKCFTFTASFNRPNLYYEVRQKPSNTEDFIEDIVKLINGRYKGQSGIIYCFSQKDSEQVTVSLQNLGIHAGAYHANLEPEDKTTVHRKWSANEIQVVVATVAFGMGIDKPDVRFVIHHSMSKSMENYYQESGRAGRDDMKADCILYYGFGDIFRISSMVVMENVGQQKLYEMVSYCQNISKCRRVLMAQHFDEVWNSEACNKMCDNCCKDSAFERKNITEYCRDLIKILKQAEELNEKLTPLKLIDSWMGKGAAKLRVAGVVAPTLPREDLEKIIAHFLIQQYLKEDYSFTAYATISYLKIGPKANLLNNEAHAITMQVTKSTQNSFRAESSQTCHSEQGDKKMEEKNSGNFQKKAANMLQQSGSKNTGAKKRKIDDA

In the case of `Oc1ccc(/C=C/c2cc(O)cc(O)c2)cc1`, the Potency entry in test [1] and in [2] was “inactive” in each case. Further, the call in test [3], in test [4], in [5], in test [6] and in [7] was inactive.
On to `O=c1[nH]c(=O)n([C@H]2C[C@H](O)[C@@H](CO)O2)cc1/C=C/Br`, for which the Potency entry in test [1], in test [8] and in test [2] was “inactive” in each case. The call in test [3], in test [4] and in test [7] was inactive.
`C[C@@](Cc1ccc(O)c(O)c1)(NN)C(=O)O`: in test [1], the Potency was 10 µM (active). Besides, the outcome in test [3], in test [4], in test [9] and in [7] was inactive.
On to `Cc1cc(C)c(NC(=O)C[C@H](CC(=O)O)c2cccc3ccccc23)c(C(=O)N2CCC3(CCCC3)CC2)c1`, for which the Potency in [8] was 11.2 µM (active); in test [2] it was 14.1 µM (active). Moreover, the compound was classed as inactive in test [3], in [4] and in test [7].
Regarding `O=C(NCCNCC(O)COc1ccc(O)cc1)N1CCOCC1` (stereo not given), the Potency entry in [1], in [8] and in [2] was “inactive” each time. For the same compound, the result in test [10], in test [3], in test [4] and in test [7] was inactive.
